Assay results reported in ChEMBL document CHEMBL3988442, “University of Dundee, Small-Polar-MMV Screening Library” (2021).
The whole screen tested about 48,000 compounds, of which about 13,000 (27%) showed an effect of 50% or more. The list shows a part of the results.

Test system: Wolbachia pipientis
Assay: Anti-Wolbachia Cell-Based Screen
Assay type: functional
Design: scale not given: in the data most compounds retested in dose-response had high values
Conditions: 5 µM

Compared with `Cc1cc2cc(Nc3c(C#N)c(=O)n(C)c(=O)n3C)ccc2[nH]1`, `CN(C)c1cc2c(nn1)CCN(C(=O)c1cc3ccccc3[nH]c1=O)C2` is lower in “Percent Effect” value: 4.966% for the first, 4.124% for the second.

Going from `COc1ccc2c(c1)CC(NCc1cccc(OCC(N)=O)c1)CC2` (centres undefined) to `COc1cccc(Cc2nnc(SC3CCOC3=O)o2)c1` (centres undefined), the “Percent Effect” value falls from 2.98% to -7.418%.

Going from `COc1cc2c(cc1OC)C(=O)C(Sc1nnnn1C)C2` (centres undefined) to `COc1cc2c(cc1OC)C(=O)C(Sc1nncn1C)C2` (centres undefined), the “Percent Effect” value rises from 95.35% to 119.4%.

Going from `CNS(=O)(=O)CCn1cc(-c2cc3c(cc2OC)CCC3)nn1` to `COc1cc2c(cc1OC)CN(C(=O)NC(C)c1nncn1C)CC2` (centres undefined), the “Percent Effect” value rises from -24.83% to -16.43%.

Compared with `COc1ccc(C)cc1-n1cnnc1C1CC(=O)N(C)C1` (centres undefined), `COc1cc2c(cc1OC)C(=O)C(Sc1nnc(C)o1)C2` (centres undefined) is higher in “Percent Effect” value: 6.21% for the first, 89.14% for the second.

Going from `Cc1nnc(SCC(=O)N2CCC3(CC2)c2ccccc2CC3O)o1` (centres undefined) to `O=C(c1ccccc1-c1nnn[nH]1)N1CCOC(C(F)(F)F)C1` (centres undefined), the “Percent Effect” value falls from -11.87% to -13.17%.

Compared with `O=C1CCC2(CCCO2)CCN1Cc1noc(C2CCCC2)n1` (centres undefined), `O=C(NCCNS(=O)(=O)C1CCCCC1)c1ccccc1` is higher in “Percent Effect” value: 15.53% for the first, 130.7% for the second.

Compared with `O=C(NC1(c2nnn(Cc3ccncc3)n2)CCCC1)c1ccccc1`, `O=C(NCCNS(=O)(=O)c1ccc2c(c1)CCC2)c1ccccc1` is higher in “Percent Effect” value: -7.35% for the first, 4.416% for the second.

Going from `CC(O)(CNc1ccccn1)c1ccccc1` (centres undefined) to `CCS(=O)(=O)NCCNC(=O)c1cnc(-c2ccccc2)nc1`, the “Percent Effect” value falls from 12.1% to 1.605%.

Compared with `O=C(Cc1ccc(F)cc1)NCCNS(=O)(=O)c1ccc(F)c(F)c1`, `O=C(Cc1ccc(F)cc1)NCCNS(=O)(=O)C1CCCC1` is higher in “Percent Effect” value: -6.551% for the first, 108.3% for the second.

Going from `CCc1ccc2c(c1)C(CCNC(=O)Cc1cccc(F)c1)C(=O)N2` (centres undefined) to `O=C(Cc1cccc(F)c1)NCCNS(=O)(=O)C1CCCC1`, the “Percent Effect” value rises from 1.678% to 103.6%.

Going from `Cc1cccc(CCNC(=O)CCS(=O)(=O)C2CCCC2)c1` to `O=C(CCS(=O)(=O)C1CCCC1)NCCc1cccc(O)c1`, the “Percent Effect” value falls from 1.788% to 0.8082%.

First: O=C(Cc1ccccc1)NCCNS(=O)(=O)C1CCCCC1
Second: O=C(Cc1ccc(F)cc1)NCCc1ccoc1
The “Percent Effect” value of the first is higher: 110.7% for the first, 13.31% for the second.

Going from `CN(C)C(CNCc1nc(-c2ccsc2)no1)c1cccs1` (centres undefined) to `COc1ccc(C(C)Nc2ncc(C(N)=O)cc2Cl)cc1OC` (centres undefined), the “Percent Effect” value falls from 32.89% to 2.755%.

For `CN(Cc1ccc(OC(F)F)cc1)C(=O)CS(=O)(=O)c1ccc(Cl)cc1`, the “Percent Effect” value was -2.734%.
